# Results: the supplement of paper PMC8728848
# The entries come from a sample that favours the strongest signals as a whole.
# Tests used:
# Assay in all cases: glycan array binding signal (z-score within array); higher = stronger binding
# Settings in all cases: glycan notation: IUPAC condensed, linker removed; mutation: R120K
# [1] = biological target: Fuc(a1-2)Gal(b1-3)GlcNAc(b1-3)GalNAc
# How it was run: (§1)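 Glycan array data were curated from 3228 arrays in the Consortium for Functional Glycomics database and kept only where the protein sequence was available. Glycan names were converted to IUPAC-condensed notation, and columns mapping to the same glycan were averaged. The binding signal is a within-array Z-score, averaged across arrays of the same protein sequence at different concentrations or buffers and across linkers. Negative Z-scores can be read as non-binding.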
# [2] = biological target: Fuc(a1-2)Gal(b1-3)[Fuc(a1-4)]GlcNAc(b1-2)Man(a1-3)[Fuc(a1-2)Gal(b1-3)[Fuc(a1-4)]GlcNAc(b1-2)Man(a1-3)]Man(b1-4)GlcNAc(b1-4)GlcNAc
# How it was run: as §1
# [3] = biological target: Fuc(a1-2)Gal(b1-4)Fuc(a1-3)]GlcNAc(b1-2)Man(a1-3)[Fuc(a1-2)Gal(b1-4)[Fuc(a1-3)]GlcNAc(b1-2)Man(a1-6)]Man(b1-4)GlcNAc(b1-4)GlcNAc
# How it was run: as §1
# [4] = biological target: Fuc(a1-2)Gal(b1-4)GlcNAc(b1-3)Gal(b1-4)GlcNAc(b1-2)Man(a1-3)[Fuc(a1-2)Gal(b1-4)GlcNAc(b1-3)Gal(b1-4)GlcNAc(b1-2)Man(a1-6)]Man(b1-4)GlcNAc(b1-4)GlcNAc
# How it was run: as §1
# [5] = biological target: Fuc(a1-2)Gal(b1-4)[Fuc(a1-3)]GlcNAc
# How it was run: as §1
# [6] = biological target: Fuc(a1-2)Gal6S(b1-3)GlcNAc6S
# How it was run: as §1
# [7] = biological target: Fuc(a1-2)[Gal(a1-3)]Gal(b1-3)GlcNAc(b1-2)Man(a1-3)[Fuc(a1-2)[Gal(a1-3)]Gal(b1-3)GlcNAc(b1-2)Man(a1-6)]Man(b1-4)GlcNAc(b1-4)[Fuc(a1-6)]GlcNAc
# How it was run: as §1
# [8] = biological target: Fuc(a1-2)[Gal(a1-3)]Gal(b1-4)GlcNAc(b1-3)[Fuc(a1-2)[Gal(a1-3)]Gal(b1-4)GlcNAc(b1-6)]GalNAc
# How it was run: as §1
# [9] = biological target: Fuc(a1-3)GlcNAc
# How it was run: as §1
# [10] = biological target: Fuc(a1-3)[Gal(b1-4)]GlcNAc(b1-3)Gal(b1-3)[Fuc(a1-4)]GlcNAc
# How it was run: as §1
# [11] = biological target: Fuc(a1-4)GlcNAc
# How it was run: as §1
# [12] = biological target: Gal(a1-3)Gal(b1-3)GlcNAc(b1-2)Man
# How it was run: as §1
# [13] = biological target: Gal(a1-3)Gal(b1-4)[Fuc(a1-3)]GlcNAc(b1-2)Man(a1-3)[Gal(a1-3)Gal(b1-4)[Fuc(a1-3)]GlcNAc(b1-2)Man(a1-6)]Man(b1-4)GlcNAc(b1-4)GlcNAc
# How it was run: as §1
# [14] = biological target: Gal(b1-3)GlcNAc(b1-2)Man(a1-3)[Gal(b1-3)GlcNAc(b1-2)Man(a1-6)]Man(b1-4)GlcNAc(b1-4)[Fuc(a1-6)]GlcNAc
# How it was run: as §1
# [15] = biological target: Gal(b1-4)Gal
# How it was run: as §1
# [16] = biological target: Gal(b1-4)GlcNAc(b1-3)Gal(b1-3)GalNAc
# How it was run: as §1
# [17] = biological target: Gal(b1-4)GlcNAc(b1-3)Gal(b1-4)GlcNAc(b1-2)Man(a1-3)[Gal(b1-4)GlcNAc(b1-3)Gal(b1-4)GlcNAc(b1-2)Man(a1-6)]Man(b1-4)GlcNAc(b1-4)[Fuc(a1-6)]GlcNAc
# How it was run: as §1
# [18] = biological target: Gal(b1-4)GlcNAc(b1-3)Gal(b1-4)GlcNAc(b1-3)Gal(b1-4)GlcNAc(b1-3)Gal(b1-4)GlcNAc(b1-2)[Gal(b1-4)GlcNAc(b1-3)Gal(b1-4)GlcNAc(b1-3)Gal(b1-4)GlcNAc(b1-3)Gal(b1-4)GlcNAc(b1-6)]Man(a1-6)[Gal(b1-4)GlcNAc(b1-3)Gal(b1-4)GlcNAc(b1-3)Gal(b1-4)GlcNAc(b1-3)Gal(b1-4)GlcNAc(b1-2)Man(a1-3)]Man(b1-4)GlcNAc(b1-4)[Fuc(a1-6)]GlcNAc
# How it was run: as §1
# [19] = biological target: Gal(b1-4)GlcNAc(b1-3)GalNAc
# How it was run: as §1
# [20] = biological target: Gal(b1-4)GlcNAc(b1-6)GalNAc
# How it was run: as §1
# [21] = biological target: Gal(b1-4)GlcNAc6P
# How it was run: as §1
# [22] = biological target: Gal3S(b1-3)GlcNAc
# How it was run: as §1
# [23] = biological target: GalNAc3S(b1-4)GlcNAc
# How it was run: as §1
# [24] = biological target: GalNAc3S(b1-4)GlcNAc3S
# How it was run: as §1
# [25] = biological target: GalNAc3S(b1-4)[Fuc(a1-3)]GlcNAc
# How it was run: as §1
# [26] = biological target: GlcNAc(b1-2)Man(a1-3)[GlcNAc(b1-2)Man(a1-6)]Man(b1-4)GlcNAc(b1-4)[Fuc(a1-6)]GlcNAc
# How it was run: as §1
# [27] = biological target: GlcNAc(b1-2)[GlcNAc(b1-4)]Man(a1-3)[GlcNAc(b1-4)][GlcNAc(b1-2)Man(a1-6)]Man(b1-4)GlcNAc(b1-4)GlcNAc
# How it was run: as §1
# [28] = biological target: GlcNAc(b1-2)[GlcNAc(b1-6)]Man(a1-6)[GlcNAc(b1-2)Man(a1-3)]Man(b1-4)GlcNAc(b1-4)GlcNAc
# How it was run: as §1
# [29] = biological target: GlcNAc(b1-3)Gal(b1-4)GlcNAc(b1-2)Man(a1-3)[GlcNAc(b1-3)Gal(b1-4)GlcNAc(b1-2)Man(a1-6)]Man(b1-4)GlcNAc(b1-4)[Fuc(a1-6)]GlcNAc
# How it was run: as §1
# [30] = biological target: GlcNAc(b1-3)Gal(b1-4)GlcNAc(b1-2)[GlcNAc(b1-3)Gal(b1-4)GlcNAc(b1-6)]Man(a1-6)[GlcNAc(b1-3)Gal(b1-4)GlcNAc(b1-2)Man(a1-3)]Man(b1-4)GlcNAc(b1-4)GlcNAc
# How it was run: as §1
# [31] = biological target: GlcNAc(b1-3)Gal(b1-4)GlcNAc(b1-3)GalNAc
# How it was run: as §1
# [32] = biological target: Kdn(a2-3)Gal(b1-4)Glc
# How it was run: as §1
# [33] = biological target: Man(a1-2)Man(a1-2)Man(a1-6)[Man(a1-3)]Man
# How it was run: as §1
# [34] = biological target: Man(a1-2)Man(a1-6)[Man(a1-3)]Man(a1-6)[Man(a1-2)Man(a1-2)Man(a1-3)]Man
# How it was run: as §1
# [35] = biological target: Neu5Ac(a2-3)Gal
# How it was run: as §1
# [36] = biological target: Neu5Ac(a2-3)Gal(b1-3)GalNAc
# How it was run: as §1
# [37] = biological target: Neu5Ac(a2-3)Gal(b1-3)GalNAc(b1-4)Gal(b1-4)Glc
# How it was run: as §1
# [38] = biological target: Neu5Ac(a2-3)Gal(b1-3)GalNAc(b1-4)[Neu5Ac(a2-8)Neu5Ac(a2-3)]Gal(b1-4)Glc
# How it was run: as §1
# [39] = biological target: Neu5Ac(a2-3)Gal(b1-3)GlcNAc(b1-2)Man(a1-3)[Neu5Ac(a2-3)Gal(b1-3)GlcNAc(b1-2)Man(a1-6)]Man(b1-4)GlcNAc(b1-4)GlcNAc
# How it was run: as §1
# [40] = biological target: Neu5Ac(a2-3)Gal(b1-3)]Neu5Ac(a2-3)Gal(b1-4)]GlcNAc
# How it was run: as §1
# [41] = biological target: Neu5Ac(a2-3)Gal(b1-4)Glc
# How it was run: as §1
# [42] = biological target: Neu5Ac(a2-3)Gal(b1-4)GlcNAc(b1-2)Man(a1-3)[GlcNAc(b1-4)][Neu5Ac(a2-3)Gal(b1-4)GlcNAc(b1-2)Man(a1-6)]Man(b1-4)GlcNAc(b1-4)GlcNAc
# How it was run: as §1
# [43] = biological target: Neu5Ac(a2-3)Gal(b1-4)[Fuc(a1-3)]GlcNAc(b1-6)[Gal(b1-3)]GalNAc
# How it was run: as §1
# [44] = biological target: Neu5Ac(a2-6)Gal(b1-4)GlcNAc(b1-2)[Neu5Ac(a2-6)Gal(b1-4)GlcNAc(b1-4)]Man(a1-3)[GlcNAc(b1-4)][Neu5Ac(a2-6)Gal(b1-4)GlcNAc(b1-2)[Neu5Ac(a2-6)Gal(b1-4)GlcNAc(b1-6)]Man(a1-6)]Man(b1-4)GlcNAc(b1-4)GlcNAc
# How it was run: as §1
# [45] = biological target: Neu5Ac(a2-6)Gal(b1-4)GlcNAc(b1-3)Gal(b1-3)GlcNAc
# How it was run: as §1
# [46] = biological target: Neu5Ac(a2-6)GlcNAc(b1-4)GlcNAc
# How it was run: as §1
# [47] = biological target: Neu5Ac(a2-8)Neu5Ac(a2-8)Neu5Ac(a2-3)[GalNAc(b1-4)]Gal(b1-4)Glc
# How it was run: as §1
# [48] = biological target: Neu5Ac(b2-6)Gal(b1-4)GlcNAc
# How it was run: as §1
# [49] = biological target: Neu5Gc(a2-8)Neu5Gc(a2-3)Gal(b1-4)GlcNAc(b1-3)Gal(b1-4)GlcNAc
# How it was run: as §1
# [50] = biological target: Neu5Gc(b2-6)Gal(b1-4)GlcNAc
# How it was run: as §1
binder,measurement,setting,value
"Siglec-9 (Homo sapiens), Q9Y336 (protein) MLLLLLPLLWGRERAEGQTSKLLTMQSSVTVQEGLCVHVPCSFSYPSHGWIYPGPVVHGYWFREGANTDQDAPVATNNPARAVWEETRDRFHLLGDPHTKNCTLSIRDARRSDAGRYFFKMEKGSIKWNYKHHRLSVNVTALTHRPNILIPGTLESGCPQNLTCSVPWACEQGTPPMISWIGTSVSPLDPSTTRSSVLTLIPQPQDHGTSLTCQVTFPGASVTTNKTVHLNVSYPPQNLTMTVFQGDGTVSTVLGNGSSLSLPEGQSLRLVCAVDAVDSNPPARLSLSWRGLTLCPSQPSNPGVLELPWVHLRDAAEFTCRAQNPLGSQQVYLNVSLQSKATSGVTQGVVGGAGATALVFLSFCVIFVVVRSCRKKSARPAAGVGDTGIEDANAVRGSASQGPLTEPWAEDSPPDQPPPASARSSVGEGELQYASLSFQMVKPWDSRGQEATDTEYSEIKIHR",glycan array binding signal (z-score),[1],-0.33
same,glycan array binding signal (z-score),[2],2.09
same,glycan array binding signal (z-score),[3],6.8
same,glycan array binding signal (z-score),[4],-0.282
same,glycan array binding signal (z-score),[5],-0.297
same,glycan array binding signal (z-score),[6],2.46
same,glycan array binding signal (z-score),[7],1.14
same,glycan array binding signal (z-score),[8],5.67
same,glycan array binding signal (z-score),[9],-0.568
same,glycan array binding signal (z-score),[10],-0.304
same,glycan array binding signal (z-score),[11],2.96
same,glycan array binding signal (z-score),[12],0.513
same,glycan array binding signal (z-score),[13],3.77
same,glycan array binding signal (z-score),[14],-0.25
same,glycan array binding signal (z-score),[15],1.95
same,glycan array binding signal (z-score),[16],0.236
same,glycan array binding signal (z-score),[17],-0.136
same,glycan array binding signal (z-score),[18],-0.342
same,glycan array binding signal (z-score),[19],-0.357
same,glycan array binding signal (z-score),[20],0.335
same,glycan array binding signal (z-score),[21],0.464
same,glycan array binding signal (z-score),[22],-0.347
same,glycan array binding signal (z-score),[23],-0.59
same,glycan array binding signal (z-score),[24],-0.23
same,glycan array binding signal (z-score),[25],-0.228
same,glycan array binding signal (z-score),[26],-0.036
same,glycan array binding signal (z-score),[27],8.32
same,glycan array binding signal (z-score),[28],-0.232
same,glycan array binding signal (z-score),[29],0.432
same,glycan array binding signal (z-score),[30],-0.559
same,glycan array binding signal (z-score),[31],0.35
same,glycan array binding signal (z-score),[32],0.194
same,glycan array binding signal (z-score),[33],0.213
same,glycan array binding signal (z-score),[34],-0.231
same,glycan array binding signal (z-score),[35],-0.145
same,glycan array binding signal (z-score),[36],4.95
same,glycan array binding signal (z-score),[37],0.412
same,glycan array binding signal (z-score),[38],0.069
same,glycan array binding signal (z-score),[39],3.12
same,glycan array binding signal (z-score),[40],-0.118
same,glycan array binding signal (z-score),[41],4.42
same,glycan array binding signal (z-score),[42],-0.284
same,glycan array binding signal (z-score),[43],-0.345
same,glycan array binding signal (z-score),[44],-0.023
same,glycan array binding signal (z-score),[45],-0.551
same,glycan array binding signal (z-score),[46],-0.275
same,glycan array binding signal (z-score),[47],-0.338
same,glycan array binding signal (z-score),[48],-0.52
same,glycan array binding signal (z-score),[49],-0.414
same,glycan array binding signal (z-score),[50],-0.2
